Results filed as inconclusive are left out. Active and inactive are the calls of the source. Calls follow the shape of the dose curve; as a rule, active = well fitted inhibition curve with a large enough effect; inconclusive = small, poorly fitted or top-dose-only effect; inactive = no such curve, though single readings can be large or run the other way. *1 amine or outer side, *2 acyl side, *3 side chain or, on linkers, in order; H or OH if unused. Where a SMILES comes first, the peptide text is derived from it. Bridges are numbered along the chain shown (N, C = ends). X6 = O=C(CCC[*:2])[*:1]
These molecules were tested on Zika virus NS2B-NS3 protease (unlinked complex) (assay: Primary screen GU Rhodamine qHTS for Zika virus inhibitors: Unlinked NS2B-NS3 protease assay (AID 1347159; also: nearly all actives have a fitted effect of over 60% in size)). Conditions: Recombinant ZIKV NS2B-NS3 protease, Rhodamine110 substrate fluorescence; series mostly up to 107 µM; activity change, negative = inhibition: at the top concentration.
Summary of the method: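 Percent inhibition derives from the 15-min fluorescence change (ex 480, em 540 nm), normalized to no-enzyme and no-inhibitor wells. Reactions contained 25 nM NS2B-NS3 complex and 1.5 microM substrate in 10 mM Tris-HCl pH 8.0.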
% is scaled to controls: 0 for no effect and ±100 for the full control effect; potency is read from the fitted curve at half-maximal effect.

SMILES | activity change, negative = inhibition | Potency
CCOc1nc2cccc(C(=O)O)c2n1Cc1ccc(-c2ccccc2-c2noc(=O)[nH]2)cc1 | -10.6% (inactive) | –
CC[C@H]1OC(=O)[C@H](C)[C@@H](O[C@H]2C[C@@](C)(OC)[C@@H](O)[C@H](C)O2)[C@H](C)[C@@H](O[C@@H]2O[C@H](C)C[C@H](N(C)C)[C@H]2O)[C@@](C)(O)C[C@@H](C)[C@@H]2N[C@@H](COCCOC)OC([C@H]2C)[C@]1(C)O | -15.4% (inactive) | –
COc1cc([C@H]2OC[C@@H]3[C@@H](c4ccc(O[C@@H]5O[C@H](CO)[C@@H](O)[C@H](O)[C@H]5O)c(OC)c4)OC[C@]23O)ccc1O | 35.9% [at 57.1 µM] (inactive) | –
Cc1cccc(-c2[nH]c(CNc3ccccc3F)nc2-c2ccc3ncnn3c2)n1 | 39.4% (inactive) | –
COc1c(C(CC(C)C)OC(C)=O)ccc(Oc2c(O)cc(C)cc2/C=C/C(C)=O)c1C(=O)O (stereo not given) | – | 7.08 µM (active)
C[C@@H]1O[C@@H](O[C@H]2[C@H](O)[C@@H](O)[C@H](OC[C@H]3O[C@@H](OC(=O)[C@]45CCC(C)(C)C[C@H]4C4=CCC6[C@@]7(C)C[C@H](O)[C@H](O[C@@H]8O[C@H](CO)[C@@H](O)[C@H](O)[C@H]8O)[C@@](C)(C(=O)O)C7CC[C@@]6(C)[C@]4(C)CC5)[C@H](O[C@@H]4O[C@H](CO)[C@@H](O)[C@H](O)[C@H]4O)[C@@H](O)[C@@H]3O)O[C@@H]2CO)[C@H](O)[C@H](O)[C@H]1O (stereo not given in full) | -27.3% [at 19.1 µM] (inactive) | –
O=C(C1CC1)N1CC[C@@H](Cc2n[nH]c(=O)n2-c2ccc(-c3ccc4occc4c3)cc2)C1 | -17.4% [at 32.5 µM] (inactive) | –
C=CC1C(O[C@@H]2O[C@H](CO)[C@@H](O)[C@H](O)[C@H]2O)OC=C(C(=O)OC)C1Cc1nccc2c1[nH]c1ccccc12 (stereo not given in full) | 86.1% [at 57.1 µM] (inactive) | –
CC1OC(OC2C(C)OC(OC3C(OC(=O)/C=C/c4ccc(O)cc4)C(CO)OC(OC4(COC(=O)/C=C/c5ccc(O)cc5)OC(CO)C(O)C4O)C3OC3OCC(O)(CO)C3O)C(O)C2O)C(O)C(O)C1O (stereo not given) | 14.9% [at 32.5 µM] (inactive) | –
CC1OC(O[C@H]2[C@@H](O)C[C@@]3(C)C([C@H](O)C[C@]4(C)C3CC=C3C5CC(C)(C)CC[C@]5(C(=O)OC5OC(CO)C(O)C(O)C5OC5OCC(OC6OCC(OC7OCC(O)C(O)C7O)C(O)C6O)C(OC6OCC(O)(CO)C6O)C5O)CC[C@]34C)[C@]2(C)CO)C(O)C(O)C1O (stereo not given in full) | 27.1% [at 19.1 µM] (inactive) | –
N#Cc1ccnc(N2C(=O)CC[C@H]2C(=O)N(c2cncc(F)c2)[C@H](C(=O)NC2CC(F)(F)C2)c2ccccc2Cl)c1 | 0% (inactive) | –
CC(C)NC[C@H](O)COc1ccc(CCOCC2CC2)cc1 | 0% (inactive) | –
Cc1nnc(C(C)C)n1C1CC2CCC(C1)N2CCC(NC(=O)C1CCC(F)(F)CC1)c1ccccc1 (stereo not given) | -3.34% (inactive) | –
O=C(O[C@H]1[C@@H]2C=CO[C@@H](O[C@@H]3O[C@H](CO)[C@@H](O)[C@H](O)[C@H]3O)[C@@H]2[C@@]2(CO)O[C@@H]12)c1ccc(O)cc1 | -6.63% [at 57.1 µM] (inactive) | –
COCCCNCC1COc2ccccc2O1 (stereo not given) | -0.836% (inactive) | –
COc1cc(C(C)=O)ccc1O[C@@H]1O[C@H](CO[C@@H]2O[C@@H](C)[C@H](O)[C@@H](O)[C@H]2O)[C@@H](O)[C@H](O)[C@H]1O | 0.0478% [at 57.1 µM] (inactive) | –
O=C(NCc1ccc(OC(F)(F)F)cc1)C1c2ccccc2C(=O)N1C1CCOCC1 (stereo not given) | -4.4% (inactive) | –
CNC(=O)c1ccc(Nc2ncc(C(F)(F)F)c(NCc3nccnc3N(C)S(C)(=O)=O)n2)cc1 | 30.6% (inactive) | –
O=C(CCCCc1ccc2ccccc2c1)C(F)(F)F | -8.6% [at 229 µM] (inactive) | –
COc1cc2c(Nc3ccc(Cl)c(Cl)c3F)ncnc2cc1OCC1C[C@@H]2CN(C)C[C@@H]2C1 (stereo not given in full) | 314% (inactive) | –

SMILES | activity change, negative = inhibition | Potency
C[C@@H]1C(=O)O[C@H]2CC34[C@H]5C[C@@H](C(C)(C)C)C36[C@@H](OC(=O)[C@@H]6O)OC4(C(=O)O5)[C@]21O (stereo not given in full) | 2.42% (inactive) | –
C/C=C(\C)C(=O)O[C@@H](C)[C@H]1CC[C@]2(O)C3CCC4C[C@@H](OC5CC(OC)C(OC6CC(OC)C(OC7CC(OC)C(OC8OC(C)C(OC9OC(CO)C(O)C(O)C9O)C(OC)C8O)C(C)O7)C(C)O6)C(C)O5)CC[C@]4(C)C3[C@H](O)[C@@H](O)[C@]12C (stereo not given in full) | -1.05% [at 19.1 µM] (inactive) | –
COC(=O)C1=CO[C@@H](O[C@@H]2O[C@H](CO)[C@@H](O)[C@H](O)[C@H]2O)[C@@H]2[C@@H](C(=O)OC)[C@@H](O)C(O)[C@H]12 (stereo not given in full) | 2.92% [at 57.1 µM] (inactive) | –
O=c1ccn([C@@H]2O[C@H](CO)[C@@H](O)[C@H]2O)c(=O)[nH]1 | 17.2% (inactive) | –
O=C(c1ccc(C#Cc2cccc(F)c2)cn1)N1CC2CC2C1 (stereo not given) | 81.7% (inactive) | –
O=C1C[C@@H](c2ccc(O)cc2)Oc2cc(O)ccc21 | 15.7% (inactive) | –
CC1=CC(=O)OC(C)(CC(C)(O)C(=O)O)C1 (stereo not given) | 13.3% (inactive) | –
CC1[C@@H](O)[C@@H](O)C2[C@]3(C)C(C[C@H]4OC(=O)[C@H](O)[C@]1(O)[C@@]24C)C(C)(O)C[C@H](O)[C@H]3O (stereo not given in full) | 7.72% [at 57.1 µM] (inactive) | –
C=C[C@H]1[C@H](O[C@@H]2O[C@H](CO[C@@H]3OC[C@](O)(CO)[C@H]3O)[C@@H](O)[C@H](O)[C@H]2O)OC=C2C(=O)OCC[C@H]21 | 13.1% [at 57.1 µM] (inactive) | –
COC1=Cc2c(nc3n(c2=O)C(C)C(=O)NC3(O)C(C)C)OC=C1 (stereo not given) | 10.6% (inactive) | –
CN[C@@H]1[C@@H](O)[C@@H](O[C@@H]2[C@@H](O)[C@H](O[C@H]3O[C@H](CN)[C@@H](O)[C@H](O)[C@H]3O)[C@@H](N)C[C@H]2NC(=O)[C@@H](O)CN)OC[C@]1(C)O | 22.2% (inactive) | –
CC[C@H](C)[C@@H]1NC(=O)[C@H](Cc2ccc(OC)cc2)NC(=O)CCCSC[C@@H](C(=O)N2CCC[C@H]2C(=O)N[C@@H](CC(C)C)C(=O)NCC(N)=O)NC(=O)[C@H](CC(N)=O)NC(=O)[C@H](CCC(N)=O)NC1=O (Y(Me)IQNCPLG-NH2; linker N-5 via X6) | 0% (inactive) | –
CC1(C)NC2N(C1=O)c1ccccc1C2(O)CC(C(=O)O)n1cnc2ccccc2c1=O (stereo not given) | 17.7% [at 57.1 µM] (inactive) | –
CC1(CO)CC2C(O)C(=O)C3(CO)CC3(C)C2C1 (stereo not given) | 0.372% (inactive) | –
NC(Cc1c[nH]c2ccccc12)C(=O)NC(CCC(=O)O)C(=O)O (stereo not given) | 21.6% (inactive) | –
CC1C(=O)CC2C3C(O)CC(C(=O)O)C12CC3(C)C (stereo not given) | 4.47% (inactive) | –
C[C@@H]1O[C@@H](O[C@@H]2[C@@H](O)[C@@H](O)[C@H](O[C@@H]3[C@@H](O)[C@@H](O[C@]4(CO)O[C@H](CO)[C@@H](O)[C@@H]4OC(=O)/C=C/c4ccc(O)cc4)O[C@H](CO)[C@H]3OC(=O)/C=C/c3ccc(O)cc3)O[C@H]2C)[C@H](O)[C@H](O)[C@H]1O | 15.7% [at 32.5 µM] (inactive) | –
CC(C)=CC/C=C(/C)[C@H]1CC[C@]2(C)[C@@H]1[C@H](O)CC1[C@@]3(C)CC[C@H](O)C(C)(C)[C@@H]3[C@@H](O[C@@H]3O[C@H](CO)[C@@H](O)[C@H](O)[C@H]3O[C@@H]3O[C@@H](C)[C@H](O)[C@@H](O)[C@H]3O)C[C@]12C (stereo not given in full) | -1.99% [at 32.5 µM] (inactive) | –
CC1=CC(=O)CC(C)(C)C1(O)CCC(C)O (stereo not given) | 1.64% (inactive) | –
CC1CCC(=O)CC(O)C(O)CC(=O)O1 (stereo not given) | -12.2% (inactive) | –
